Compound activity: PubChem, several laboratories
Shown are actives, neighbours in structure and some others; about 5.2% of the full set was active somewhere.
ALR inh – human ALR oxidase inhibition via reduced H2O2; inhibition, % (no concentration beside the values); P55789; AID 485317; purified ALR, DTT oxidation, H2O2 HRP-luminol luminescence; 290,000 compounds, 3.8% hits;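 active means mean replicate inhibition above about 79%, with every replicate also reaching it, limit read from the data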
PfM18AAP inh – PfM18AAP enzyme inhibition | recombinant PfM18AAP, H-Glu-NHMec fluorogenic cleavage | inhibition, % at 7.35 µM | 290,000 compounds, 1.2% hits | AID 1822;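 active means inhibition above the campaign mean inhibition over all tested compounds plus 3 SD, cut at about 28% in these data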
APOBEC3G inh – APOBEC3G (human) deaminase inhibition | Q9HC16 | recombinant A3G, ssDNA deamination FAM/TAMRA fluorescence | inhibition, % at 20 µM | 330,000 compounds, 0.28% hits | AID 493012;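 active means inhibition of at least 40% at 20 µM, with no more than 30% in the related APOBEC3A deaminase screen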
A3A deaminase – human APOBEC3A DNA deaminase inhibition; P31941; recombinant A3A, FAM/TAMRA ssDNA deamination fluorescence; inhibition, % at 20 µM; 330,000 compounds, 0.41% hits;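 active means at least 40% inhibition at 20 µM here, with at most 30% in a related deaminase screen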
NRP1-CendR mod – modulators of CendR peptide binding to human neuropilin-1; 360,000 compounds, 0.85% hits; O14786; inhibition, % at 25 µM; FAM-RPARPAR peptide binding to NRP-1, fluorescence polarization;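 active means inhibition or corrected inhibition above about 18%, plus a signal ratio from 0.5 to 1.5, limit read from the data, passing the limit was not always enough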
Target sequence (O14786 whole entry, looked up): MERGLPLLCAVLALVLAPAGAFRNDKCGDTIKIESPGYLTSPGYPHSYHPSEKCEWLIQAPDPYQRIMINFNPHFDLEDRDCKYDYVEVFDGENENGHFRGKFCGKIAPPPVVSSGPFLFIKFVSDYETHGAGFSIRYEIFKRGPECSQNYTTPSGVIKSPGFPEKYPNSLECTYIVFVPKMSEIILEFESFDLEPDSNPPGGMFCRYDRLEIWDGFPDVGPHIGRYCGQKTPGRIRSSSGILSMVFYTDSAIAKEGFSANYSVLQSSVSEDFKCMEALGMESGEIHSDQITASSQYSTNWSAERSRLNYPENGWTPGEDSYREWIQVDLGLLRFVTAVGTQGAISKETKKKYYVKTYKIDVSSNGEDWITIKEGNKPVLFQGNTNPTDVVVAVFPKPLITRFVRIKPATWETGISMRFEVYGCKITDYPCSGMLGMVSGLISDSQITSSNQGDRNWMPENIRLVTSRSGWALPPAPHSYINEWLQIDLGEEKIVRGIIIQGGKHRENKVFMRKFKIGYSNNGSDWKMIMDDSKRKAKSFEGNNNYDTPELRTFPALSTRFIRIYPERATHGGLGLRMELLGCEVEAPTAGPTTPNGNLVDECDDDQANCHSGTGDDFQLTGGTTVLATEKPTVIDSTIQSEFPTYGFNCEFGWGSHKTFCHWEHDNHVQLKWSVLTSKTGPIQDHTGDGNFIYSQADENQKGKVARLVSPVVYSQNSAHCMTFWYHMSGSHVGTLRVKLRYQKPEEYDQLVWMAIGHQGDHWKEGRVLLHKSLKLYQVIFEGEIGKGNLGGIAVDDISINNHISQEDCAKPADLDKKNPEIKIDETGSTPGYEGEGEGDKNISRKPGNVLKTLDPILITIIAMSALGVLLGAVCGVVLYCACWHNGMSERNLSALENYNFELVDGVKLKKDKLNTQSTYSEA
Yeast superoxide – caloric restriction mimetics inhibiting age-related superoxide in yeast | S. cerevisiae aged cells, superoxide DHE fluorescence; stronger effect = lower value | superoxide response (% of plate mean), % at 10 µM | 330,000 compounds, 0.18% hits;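 active means superoxide response under a set limit, about three screen SD below normal, cut at about 65% in these data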;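 further: yeast aged for seven days with compound at 30 °C before DHE staining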
Numbers stand for hits; n = inactive; x = no result shown.

SMILES	ALR inh	PfM18AAP inh	APOBEC3G inh	A3A deaminase	NRP1-CendR mod	Yeast superoxide
COc1cccc(-c2cc(CNC(=O)[C@H]3O[C@@H](n4ccc(=O)[nH]c4=O)[C@H](O)[C@@H]3O)no2)c1	x	x	x	x	n	x
CC1CN(c2ccccc2)NC1=O (stereo not given)	99	n	n	n	n	n
CC(C)Cc1csc(NC(=O)c2ccccc2Cl)c1C(=O)O	96	n	n	n	n	n
CC(=O)Nc1nnc(Cc2c[nH]c3ccccc23)s1	n	n	n	n	n	n
Cc1ccc2c(c1)sc1nc(=O)n(-c3ccc(Cl)c(Cl)c3)c(=O)n12	n	n	n	n	n	n
Cc1ccccc1-c1nc(CS(=O)CC(=O)NC(C)CCc2ccccc2)c(C)o1 (stereo not given)	n	n	n	n	n	n
OCCCNc1nc(-c2ccc(Br)cc2)nnc1-c1ccc(Cl)cc1	x	n	n	n	n	n
Cc1noc(C)c1C(=O)N1CCCC(Nc2ccc(C(C)C)cc2)C1 (stereo not given)	98	n	n	n	n	n
Cc1noc(NS(=O)(=O)c2ccc(NC(=O)CCN3C(=O)c4ccccc4C3=O)cc2)c1C	94.4	n	n	n	n	n
Nc1cccc2nc3ccccc3cc12	x	n	n	n	n	n
Cc1cc(=O)[nH]c(N/N=C/c2ccccc2C(F)(F)F)n1	n	n	n	n	n	n
O=S(=O)(Nc1ccc2c(c1)OCCO2)c1ccc2oc3ccccc3c2c1	n	n	n	n	n	n
Cc1noc(NS(=O)(=O)c2ccc(NC(=O)/C=C/c3ccc(C(C)C)cc3)cc2)c1C	n	n	n	n	n	n
O=C(NCC1CCCCC1)c1ccc([N+](=O)[O-])cc1	n	n	n	n	n	n
CCOC(=O)c1[nH]c2ccccc2c1NC(=O)c1ccco1	n	n	n	n	n	n
CC(C)c1ccccc1OCC(=O)NCC(c1cccs1)N1CCOCC1 (stereo not given)	x	n	n	n	n	n
CCOC(=O)/C(=N\Nc1cc(Cl)ccc1Cl)N1CCOCC1	98	n	n	n	n	n
Cc1c([N+](=O)[O-])c(C(=O)N2CCCC2)nn1C	n	n	n	n	n	n
NC(=O)NNC(=S)Nc1cccc2ccccc12	n	49.5	n	n	n	n
O=C(Cn1c(-c2ccccc2)c[n+]2ccsc12)c1ccc([N+](=O)[O-])cc1	n	n	n	n	n	n
c1ccc(CCn2nnnc2CN2CCCc3ccccc32)cc1	88.8	n	n	n	n	n
CCOC(=O)C1(C)CCCCCN1C(=O)c1ccc(OC)c(C(F)(F)F)c1 (stereo not given)	x	x	x	x	n	x
CC(C)(C)CC(=O)Nc1ccc(C(N)=O)cc1	n	n	n	n	26.5	n
N#CCC(=O)Nc1ccc(C(=O)Nc2cccnc2)cc1	100	n	n	n	n	n
C/C(=N\NC(=O)c1cc([N+](=O)[O-])cc([N+](=O)[O-])c1)c1ccco1	n	n	n	n	25	n
SMILES	ALR inh	PfM18AAP inh	APOBEC3G inh	A3A deaminase	NRP1-CendR mod	Yeast superoxide
COc1ccc(/C=C/C(=O)NC(=S)NNC(=O)c2cnccn2)cc1	n	n	n	n	n	31
Cc1ccccc1OCc1nc(-c2ccc(Br)o2)no1	x	n	n	n	n	n
Cn1c(-c2ccccc2Br)n[nH]c1=S	96	n	n	n	n	n
CCOC(=O)c1cc2c(=O)n3cccc(C)c3nc2n(Cc2ccco2)c1=NC(=O)c1ccccc1	89	n	n	n	n	n
CCCCCCCCCc1conc1C(=O)CP(=O)(OC)OC	x	x	x	x	n	x
CCN(CCO)c1ccc(N=Nc2cc(C)[nH]n2)cc1	84	n	n	n	n	n
COc1ccc(N/C=C(/C(C)=O)c2ccccc2)cc1	84	n	n	n	n	n
COc1ccc(OC)c(CN2C(=O)c3ccccc3C2c2nnnn2-c2c(C)cccc2C)c1 (stereo not given)	x	x	x	x	n	x
Cc1c(C(=O)N2CCOCC2)c(S(=O)(=O)Nc2cccc(C#N)c2)c(C)n1C	n	n	n	n	22	n
O=C(CC1C(=O)Nc2ccccc2N1CC(=O)N1CCCC1)Nc1ccc(Br)cc1 (stereo not given)	98	x	n	n	n	n
CCc1ccc(-n2nnnc2SCC(=O)NNC(=O)c2ccco2)cc1	x	n	n	n	n	n
COc1ccc(N2CCN(C(=O)CCNC(=O)Cn3ccc4ccccc4c3=O)CC2)cc1	85	n	n	n	n	n
Cc1ccc(C)c(NC(=O)C2CC(O)CN2C(=O)OCc2ccccc2)c1 (stereo not given)	n	n	n	n	n	n
Cc1cc(C(=O)NNc2ccc(C)c(C)c2)no1	99	n	n	n	n	n
COc1cc(OC)cc(-c2n[nH]c(=S)n2-c2ccc3c(c2)OCO3)c1	x	32	n	n	n	n
O=C(O)CCCN1C(=O)NC2NC(=O)NC21 (stereo not given)	n	n	n	n	n	n
C=CCOc1ccc(C=Nc2cccc(Cl)c2)c(O)c1	n	n	n	n	n	n
CC1CCCC(N2C(=O)NC(NC(=O)c3ccco3)(C(F)(F)F)C2=O)C1C (stereo not given)	n	n	n	n	27.6	n
CN(C)C(=O)C1(c2ccccc2)CCN(S(=O)(=O)c2ccccc2)CC1	n	n	n	n	n	n
O=[N+]([O-])c1cccnc1N1CCN(c2ccc(F)cc2)CC1	98	n	n	n	n	n
CCOC(=O)N1CCN(C(=O)c2ccc3nc(SCc4ccc(F)cc4)n(C)c3c2)CC1	x	n	n	n	n	n
COc1ccccc1/C=C/C=N/n1c(-c2n[nH]c3c2CCC3)n[nH]c1=S	n	n	n	n	n	n
CCn1cnc2cc(NCc3ccc(Br)cc3)ccc21	86	n	n	n	x	n
CCOC(=O)c1sc(-c2ccc(OC)cc2)cc1N	n	n	n	n	26	n
Nc1ccccc1Nc1nc2ccccc2[nH]1	99	n	n	n	n	n
SMILES	ALR inh	PfM18AAP inh	APOBEC3G inh	A3A deaminase	NRP1-CendR mod	Yeast superoxide
CC(=O)c1ccc(N2CCN(C(=O)Nc3ccc(C(C)C)cc3)CC2)cc1	n	n	n	n	n	n
Cc1oc(-c2ccccc2)nc1CS(=O)CC(=O)NC1CCCCCC1 (stereo not given)	100	n	n	n	n	n
COc1ccc(N(CC(=O)N2CCCCCC2)S(C)(=O)=O)cc1Cl	n	n	n	n	n	n
Cc1cccn2c(=O)nc(SCC(=O)N3CCN(c4ccccc4)CC3)nc12	85.6	x	n	n	n	n
COCC1CCN(C(=O)C2CCC(=O)N(Cc3cccc(F)c3)C2)CC1 (stereo not given)	n	n	n	n	26	n
O=C(O)C1CC(=O)N(c2ccc(Br)cc2)C1 (stereo not given)	n	n	n	n	n	n
